High-throughput results as filed in PubChem.
Rab9 prom act – activators of Rab9 promoter. Huh7 Rab9 promoter-luciferase reporter, luminescence, 24 h. Potency, µM (titrated, usually from 9.22 µM), inactives show top-dose activation, negative = inhibition, usual class: activators. hit rate 2.8% among 320,000. AID 485297; also: % of control where 0% means no effect; nearly all actives have a fitted effect of over 60% in size
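Using Huh7 cells stably transfected with Rab9 promoter–luciferase, compounds were incubated 24 h at 37 °C, 5% CO2; luciferase luminescence was read 10 min after reagent addition.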
Luc counter – Kinase-Glo luciferase inhibition (counter-screen) | Potency, µM (doses to about 38.3 µM), inactives show at the highest dose activity change, negative = inhibition, actives largely listed as inhibitors | AID 1379 | Kinase-Glo luciferase, ATP luminescence, 8 min | Q27757 | hit rate 0.28% among 200,000; also: % is scaled to controls: 0 for no effect and ±100 for the full control effect; nearly all actives have a fitted effect of over 60% in size
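Compounds were added to a substrate mix at pH 7.2 (50 mM imidazole, 10 uM ATP, within the enzyme's linear range), followed by Kinase-Glo detection reagent; luminescence was measured after 8 minutes at ambient temperature.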
ELG1 genotoxic – inducers of genotoxicity in HEK293T ELG1-luciferase cells; HEK293T ELG1-luciferase reporter, luminescence, 16 h; Potency, µM (doses to about 46 µM), for inactives: top-dose activity change, positive = activation, actives largely listed as activators; hit rate 1.3% among 330,000; also: % of control where 0% means no effect; nearly all actives have a fitted effect of over 60% in size
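Screening used a luciferase reporter fused to human ELG1 in HEK293T cells. Luminescence was read on a CCD plate imager after 16 hr exposure and 30 min ONE-Glo incubation.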
FLuc counter – counter-screen for miR-21 project: firefly luciferase inhibitors or activators | P08659 | purified FLuc, Km substrates, luminescence inhibition | Potency, µM (highest dose often 57.5 µM), for the others: top-dose activity change, negative = inhibition, usual class: inhibitors | hit rate 6.9% among 360,000 | AID 588342;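 also: plate controls were vehicle for no effect and reference inhibitor for full effect; nearly all actives have a fitted effect of over 55% in size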
Target sequence (P08659 whole entry, looked up): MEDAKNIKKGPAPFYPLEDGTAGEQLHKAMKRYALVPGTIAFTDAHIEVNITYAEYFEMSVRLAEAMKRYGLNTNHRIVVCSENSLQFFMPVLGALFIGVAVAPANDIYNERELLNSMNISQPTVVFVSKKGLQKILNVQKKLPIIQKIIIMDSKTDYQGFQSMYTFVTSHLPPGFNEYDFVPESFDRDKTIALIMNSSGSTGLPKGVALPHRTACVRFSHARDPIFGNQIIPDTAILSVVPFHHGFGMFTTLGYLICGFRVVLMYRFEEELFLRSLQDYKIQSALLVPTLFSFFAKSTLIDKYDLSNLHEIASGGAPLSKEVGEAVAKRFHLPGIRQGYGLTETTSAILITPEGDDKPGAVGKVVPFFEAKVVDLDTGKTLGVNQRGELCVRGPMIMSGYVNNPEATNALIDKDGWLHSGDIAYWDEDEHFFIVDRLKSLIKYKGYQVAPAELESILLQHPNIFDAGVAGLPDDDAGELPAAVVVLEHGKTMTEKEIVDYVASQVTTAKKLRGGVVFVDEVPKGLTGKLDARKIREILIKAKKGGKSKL
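Purified P. pyralis luciferase, 10 nM final, with Km-level 10 uM D-luciferin and 10 uM ATP in 50 mM Tris acetate pH 7.5, 10 mM Mg acetate, 0.01% Tween-20, 0.05% BSA; 6-point qHTS titration about 60 µM downward; luminescence read.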
SMN2 splice up – SMN2 splice variant enhancement; hit rate 2.8% among 210,000; AID 1458; Potency, µM (top dose mostly 46.1 µM), inactives show at the top dose activity change, positive = activation, hits mostly activators; HEK293 SMN2-luciferase splicing reporter, luminescence, 30-36 h; also: % of control where 0% means no effect; nearly all actives have a fitted effect of over 55% in size
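qHTS luciferase splicing reporter: luminescence rises when SMN2 exon 7 is included in transfected HEK293 cells. Compound exposure lasted 30-36 h at 37C, with 4.5 mM final sodium butyrate as control, followed by a ONE-Glo read.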
NPC1 prom act – activators of NPC1 promoter | Huh7 NPC1 promoter luciferase reporter, 24 h | Potency, µM (doses to about 9.22 µM), for the others: at the highest dose activation, usual class: activators | hit rate 2.4% among 320,000; also: % of control where 0% means no effect; nearly all actives have a fitted effect of over 60% in size
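Huh7 reporter cells (NPC1 promoter driving luciferase) are dosed with compound for 24 h at 37 °C, 5% CO2; luciferase detection reagent is then added and luminescence measured after 10 min at ambient temperature.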
The depositor's hits bear a star; ? = inconclusive; nt = no result shown; [ ] = another dose, or the depositor's remark. An excerpt weighted towards active compounds, which were near 7.5% of everything screened. Calls follow the shape of the dose curve; as a rule, active = well fitted curve in the direction sought with a large enough effect; inconclusive = small, poorly fitted or top-dose-only effect, or another doubt; inactive = no such curve, though single readings can be large; an effect the other way counts as inactive or inconclusive. Potency is read from the fitted curve at half-maximal effect.

SMILES	Rab9 prom act	Luc counter	ELG1 genotoxic	FLuc counter	SMN2 splice up	NPC1 prom act
O=C(Cn1cnc2sc(-c3ccccc3)cc2c1=O)N1CCOCC1	-2%	-1%	3%	-11%	24%	6%
Cc1ccc(C2C(=O)N(C3CCCCCC3)CC(=O)N2C(C)C)cc1 (centres undefined)	nt	nt	nt	4%	nt	nt
COc1cc2c(cc1OC)n(CC(=O)NC1CCCCCC1)n1c(C)cc(=O)nc21	10%	nt	12%	0%	nt	-2%
CC(=O)N1CCN(S(=O)(=O)c2cccc(C(=O)Nc3cc(C(F)(F)F)ccc3N3CCOCC3)c2)CC1	-3%	nt	2%	1%	nt	-1%
O=C(Nc1ccc([N+](=O)[O-])cc1)c1cn(-c2ccccc2)nc1-c1cc2ccccc2o1	-2%	3%	?	4%	2%	-1%
CCc1ccc(NC(=O)c2sc3nc(C)c(C(=O)Nc4ccc(C)cc4C)c(-c4ccco4)c3c2N)cc1	nt	nt	nt	0%	-18%	nt
COc1cc(C(=O)NS(=O)(=O)c2ccccc2C)ccc1Cc1cn(C)c2ccc(NC(=O)OC3CCCC3)cc12	0%	nt	nt	11µM*	nt	6%
CCC(C)Oc1nc2c(c(=O)n(C)c(=O)n2C)n1C (centres undefined)	-3%[1.84 µM]	nt	1%	2%	nt	-12%
COc1ccc(N(C)S(=O)(=O)c2ccc3c(c2)NC(=O)CO3)c(OC)c1	-2%	nt	-3%	3%	nt	-8%
COc1ccc(S(=O)(=O)N2CCOc3ccccc32)cc1	-23%	nt	-3%	3%	nt	-41%
O=C(CCl)N=c1sccn1Cc1ccccc1Cl	-54%	nt	-7%	0%	nt	-52%
COc1cc(/C=N/Nc2ccc(F)cc2F)cc(OC)c1O	2%	-2%	10%	17µM*	-10%	2%
COc1cccc(/C=C2/C(=O)NN(c3ccccc3)C2=O)c1	0%	nt	-1%	24µM*	nt	-2%
Cc1cc(/C=C2/NC(=S)NC2=O)c(C)n1-c1cccnc1	?	-24%	21%	5.4µM*	?	24%
Cc1ccc(C2Nc3ccccc3-c3nc4ccccc4n32)o1 (centres undefined)	?	-7%	?	11µM*	11µM*	?
C=CCSSSCC=C	nt	-1%	nt	nt	-19%	nt
O=C(NC1CC1)c1sc2ccccc2c1Cl	?	nt	?	15µM*	nt	?
CCn1cc(C(=O)N(C)c2cc(C)ccc2C)c2cc(OC)c(OC)cc2c1=O	nt	nt	nt	2%	-16%	nt
O=C(CSc1ncccc1-c1nc2ccccc2[nH]1)NCc1ccco1	26%	-12%	?	24µM*	-13%	20%
O=C(Nc1ccc2c(c1)OCCO2)c1ccc(Br)s1	1.6µM*	-7%	1.5µM*	0.67µM*	1.1µM*	3.5µM*
COc1ccccc1/C=C/C=N/n1c(-c2cc(-c3ccccc3)n[nH]2)n[nH]c1=S	13%	nt	4%	5.4µM*	nt	-3%
Cc1c(O)ccc(/C=N/Nc2ncccc2[N+](=O)[O-])c1O	3.2µM*	nt	2.6µM*	1.1µM*	nt	0.56µM*
COc1ccccc1N1CCN(S(=O)(=O)c2c(C)nc3sccn3c2=O)CC1	nt	nt	nt	0%	nt	nt
COc1cccc(-c2nn(C)c3sc(C(=O)NCc4ccc(C)o4)cc23)c1	7%	16%	-17%	2%	16µM*	12%
O=C(N/N=C/c1ccc(OCC(=O)N2CCCCC2)cc1)c1ccccc1O	12%	1%	1%	15µM*	2%	13%
SMILES	Rab9 prom act	Luc counter	ELG1 genotoxic	FLuc counter	SMN2 splice up	NPC1 prom act
O=C(NCCc1cccs1)C1CC(c2ccc([N+](=O)[O-])cc2)=NO1 (centres undefined)	2.5µM*	-2%	?	13µM*	?	3.5µM*
CCCCC(=O)Nc1cccc(C(=O)Nc2ccccc2C(=O)O)c1	4%	-4%	-4%	17µM*	nt	-2%
Cc1csc2nc(CCNS(=O)(=O)c3cccs3)cn12	?	-8%	21µM*	24µM*	15%	?
Cc1ccc(NC2=Nc3ccccc3CC2)cc1	0.4µM*	-14%	0.73µM*	1.9µM*	12%	0.4µM*
O=C(O)c1ccccc1SCc1cn2cc(Br)ccc2n1	?	0%	?	9.5µM*	?	?
COC(=O)c1ccc(COc2cc(O)c3c(c2)OC(C)(C)CC3=O)cc1	?	2%	0%	15µM*	-50%	20%
CN1CCN(S(=O)(=O)c2ccc(NC(=O)c3ccc(Br)s3)cc2)CC1	-6%	2%	4%	-1%	12%	-3%
CC(C)(C)c1cccc(OCCCSc2ncccn2)c1	4%	-3%	3%	?	-20%	-1%
Cc1ccccc1OCC(O)Cn1nnc2ccccc21 (centres undefined)	3.5µM*	3%	?	21µM*	11µM*	?
Cc1cc(=O)oc2c3c(cc(OCC(=O)NCC4CCC(C(=O)O)CC4)c12)OC(C)(C)CC3 (centres undefined)	0%	nt	8%	-5%	nt	0%
CC1=CN2C(=N)/C(=C/c3ccc(Sc4ccc(Cl)cc4)o3)C(=O)N=C2S1	1%	3%	-1%	-1%	-36%	-2%
Cc1csc(NC(=O)c2ccccc2C(=O)O)n1	-4%	-4%	-3%	0%	-3%	-5%
O=S(=O)(c1ccccc1)N(F)S(=O)(=O)c1ccccc1	0%	nt	-3%	nt	nt	-12%
COCc1c(CCl)cnc(C)c1O	4%	1%	5%	17µM*	nt	-2%
O=C(COc1ccccc1)NC(=S)N1CCc2ccccc21	17%	-3%	3%	?	?	12%
O=C(CSc1nc2ccccc2o1)N/N=C/c1ccc(O)c(O)c1	-2%	nt	14%	19µM*	nt	-5%
Cc1c(NC(=O)c2ccc3c(c2)C(=O)N(Cc2ccco2)C3=O)cccc1C(=O)O	-9%	3%	1%	15µM*	-8%	0%
COc1ccc(NC(=O)CCC(=O)N/N=C/c2cn(C)nc2C)cc1	-1%	nt	-3%	6%	nt	-3%
O=C(N/N=C/c1ccc(-c2cccc([N+](=O)[O-])c2)o1)c1ccccc1O	?	1%	-13%	11µM*	4%	2%
Cc1cccc(-c2nnc(NC(=O)c3ccco3)s2)c1	3.2µM*	nt	21µM*	11µM*	nt	2.8µM*
c1ccc(CN2CCN(c3cnc4ccccc4n3)CC2)cc1	?	nt	?	19µM*	nt	?
O=C(OC1CCOC1=O)c1cc(-c2ccc(Br)cc2)nc2ccccc12 (centres undefined)	1%	2%	-1%	19µM*	8%	-2%
CC(=O)Cn1nnc2sc(-c3ccccc3)cc2c1=O	?	-2%	?	?	14µM*	?
CC(C)NC(=O)c1ccc(COc2ccc(C(C)(C)C)cc2)o1	12%	nt	14%	?	nt	?
